# Results taken from publication PMC7862700, “An all-to-all approach to the identification of sequence-specific readers for epigenetic DNA modifications on cytosine”.
# How the values were obtained:
# Assay in all cases: DAPPL (digital affinity profiling via proximity ligation, sequencing); 10 mM Tris-HCl pH 7.5, 50 mM NaCl, 1 mM DTT, 4% glycerol, room temperature, 30 min; GST-TFs on glutathione beads, 16-mer random dsDNA library, 0.1% formaldehyde crosslink after washing; high values mean tight binding
# [1] = target: T1, FLI1 (Homo sapiens, UniProt Q01543 1-452); conditions: protein: recombinant; tags: N-terminal GST; dsDNA, one strand shown
# T1 sequence: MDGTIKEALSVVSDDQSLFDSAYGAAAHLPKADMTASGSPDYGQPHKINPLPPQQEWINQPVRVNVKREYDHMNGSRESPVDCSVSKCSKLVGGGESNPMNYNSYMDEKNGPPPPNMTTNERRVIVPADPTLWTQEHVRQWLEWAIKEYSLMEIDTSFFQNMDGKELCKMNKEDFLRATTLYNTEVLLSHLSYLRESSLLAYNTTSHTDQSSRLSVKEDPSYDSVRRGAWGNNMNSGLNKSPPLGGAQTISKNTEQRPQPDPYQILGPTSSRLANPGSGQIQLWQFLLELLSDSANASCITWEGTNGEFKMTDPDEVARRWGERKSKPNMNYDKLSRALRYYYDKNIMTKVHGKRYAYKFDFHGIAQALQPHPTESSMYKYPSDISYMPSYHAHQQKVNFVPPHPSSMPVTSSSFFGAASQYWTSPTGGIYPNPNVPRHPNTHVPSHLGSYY
# Procedure, shortened: (§1)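 Sequencing on an Illumina NextSeq500 followed washing, crosslinking with 0.1% formaldehyde, proximity ligation (BsaI/T4 ligase, 1 h, 37 °C) and PCR amplification of pools that had been incubated for 30 min at room temperature with 200 nmole of a random double-stranded 16-mer DNA library in Tris/NaCl/DTT/glycerol buffer. Each pool held DNA-barcoded human transcription factors, expressed in yeast as GST fusions and captured on glutathione beads, plus a tag-only sample. Binding signal is a hexamer's read frequency for a factor divided by its frequency in the tag-only sample.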
# [2] = target: T2, ELK1 (Homo sapiens, UniProt P19419 1-428); conditions: protein: recombinant; tags: N-terminal GST; dsDNA, one strand shown
# T2 sequence: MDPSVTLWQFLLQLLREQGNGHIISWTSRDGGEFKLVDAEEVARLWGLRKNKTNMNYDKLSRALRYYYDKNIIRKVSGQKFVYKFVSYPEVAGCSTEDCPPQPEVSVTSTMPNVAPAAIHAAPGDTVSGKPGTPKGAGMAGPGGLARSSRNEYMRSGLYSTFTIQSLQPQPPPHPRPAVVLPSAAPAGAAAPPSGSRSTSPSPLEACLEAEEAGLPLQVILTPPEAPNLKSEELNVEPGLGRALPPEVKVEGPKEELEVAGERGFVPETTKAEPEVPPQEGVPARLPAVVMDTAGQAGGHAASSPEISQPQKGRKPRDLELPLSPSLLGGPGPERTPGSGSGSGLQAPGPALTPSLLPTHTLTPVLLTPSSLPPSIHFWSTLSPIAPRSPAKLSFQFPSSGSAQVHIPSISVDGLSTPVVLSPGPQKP
# Procedure, shortened: as §1
# [3] = target: T3, GABPA (Homo sapiens, UniProt Q06546 1-454); conditions: protein: recombinant; tags: N-terminal GST; dsDNA, one strand shown
# T3 sequence: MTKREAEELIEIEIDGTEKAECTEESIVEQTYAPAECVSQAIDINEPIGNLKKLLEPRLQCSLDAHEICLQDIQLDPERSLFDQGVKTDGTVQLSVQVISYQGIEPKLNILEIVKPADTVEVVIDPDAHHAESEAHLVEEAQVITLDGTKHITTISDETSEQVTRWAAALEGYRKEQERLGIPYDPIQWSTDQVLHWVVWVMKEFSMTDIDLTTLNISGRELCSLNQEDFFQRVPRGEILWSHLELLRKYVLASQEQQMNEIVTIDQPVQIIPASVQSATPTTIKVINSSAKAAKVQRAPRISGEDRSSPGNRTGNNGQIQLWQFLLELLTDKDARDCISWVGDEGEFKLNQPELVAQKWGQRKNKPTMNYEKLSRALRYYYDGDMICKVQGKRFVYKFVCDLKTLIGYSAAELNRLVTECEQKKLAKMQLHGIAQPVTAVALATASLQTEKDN
# Procedure, shortened: as §1
# [4] = target: T4, ERG (Homo sapiens, UniProt P11308 1-479); conditions: protein: recombinant; tags: N-terminal GST; dsDNA, one strand shown
# T4 sequence: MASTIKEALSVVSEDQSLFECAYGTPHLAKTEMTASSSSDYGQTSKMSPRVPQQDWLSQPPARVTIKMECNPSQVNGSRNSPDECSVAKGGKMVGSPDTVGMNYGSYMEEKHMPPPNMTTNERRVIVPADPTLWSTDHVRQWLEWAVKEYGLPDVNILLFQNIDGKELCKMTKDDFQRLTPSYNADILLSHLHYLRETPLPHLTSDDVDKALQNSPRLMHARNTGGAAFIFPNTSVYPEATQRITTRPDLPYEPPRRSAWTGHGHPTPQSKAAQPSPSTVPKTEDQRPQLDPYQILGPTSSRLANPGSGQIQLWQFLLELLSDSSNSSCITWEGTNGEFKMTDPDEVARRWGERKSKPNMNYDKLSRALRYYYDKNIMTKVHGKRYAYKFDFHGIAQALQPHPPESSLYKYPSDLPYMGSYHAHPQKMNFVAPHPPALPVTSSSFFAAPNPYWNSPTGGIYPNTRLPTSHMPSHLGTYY
# Procedure, shortened: as §1
# [5] = target: ELF1 (Homo sapiens, UniProt P32519 1-619); conditions: protein: recombinant; tags: N-terminal GST; dsDNA, one strand shown
# Procedure, shortened: as §1
# [6] = target: T5, EHF (Homo sapiens, UniProt Q9NZC4 1-300); conditions: protein: recombinant; tags: N-terminal GST; dsDNA, one strand shown
# T5 sequence: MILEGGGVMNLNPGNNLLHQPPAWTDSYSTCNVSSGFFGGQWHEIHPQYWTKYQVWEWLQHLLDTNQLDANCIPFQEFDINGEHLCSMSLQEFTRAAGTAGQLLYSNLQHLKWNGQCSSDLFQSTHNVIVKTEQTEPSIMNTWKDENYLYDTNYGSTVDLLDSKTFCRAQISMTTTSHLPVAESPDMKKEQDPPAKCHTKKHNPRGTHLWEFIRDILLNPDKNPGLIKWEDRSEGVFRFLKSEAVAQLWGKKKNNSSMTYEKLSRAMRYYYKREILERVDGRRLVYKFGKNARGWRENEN
# Procedure, shortened: as §1
# [7] = target: SPI1 (Homo sapiens, UniProt P17947 1-270); conditions: protein: recombinant; tags: N-terminal GST; dsDNA, one strand shown
# Procedure, shortened: as §1
# [8] = target: SPIB (Homo sapiens, UniProt Q01892 1-262); conditions: protein: recombinant; tags: N-terminal GST; dsDNA, one strand shown
# Procedure, shortened: as §1
# [9] = target: T6, ELK3 (Homo sapiens, UniProt P41970 1-407); conditions: protein: recombinant; tags: N-terminal GST; dsDNA, one strand shown
# T6 sequence: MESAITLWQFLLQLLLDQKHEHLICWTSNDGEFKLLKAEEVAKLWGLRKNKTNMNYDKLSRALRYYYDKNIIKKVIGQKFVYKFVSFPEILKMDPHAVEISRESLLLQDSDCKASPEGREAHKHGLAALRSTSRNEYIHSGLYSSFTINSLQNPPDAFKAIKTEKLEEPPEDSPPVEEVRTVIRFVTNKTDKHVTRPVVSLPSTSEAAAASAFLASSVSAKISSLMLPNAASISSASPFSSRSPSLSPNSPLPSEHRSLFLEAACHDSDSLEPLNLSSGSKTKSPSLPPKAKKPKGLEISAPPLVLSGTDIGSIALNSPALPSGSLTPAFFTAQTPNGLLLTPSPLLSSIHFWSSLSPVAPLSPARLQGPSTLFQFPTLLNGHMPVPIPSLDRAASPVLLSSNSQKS
# Procedure, shortened: as §1
# [10] = target: T7, FEV (Homo sapiens, UniProt Q99581 1-238); conditions: protein: recombinant; tags: N-terminal GST; dsDNA, one strand shown
# T7 sequence: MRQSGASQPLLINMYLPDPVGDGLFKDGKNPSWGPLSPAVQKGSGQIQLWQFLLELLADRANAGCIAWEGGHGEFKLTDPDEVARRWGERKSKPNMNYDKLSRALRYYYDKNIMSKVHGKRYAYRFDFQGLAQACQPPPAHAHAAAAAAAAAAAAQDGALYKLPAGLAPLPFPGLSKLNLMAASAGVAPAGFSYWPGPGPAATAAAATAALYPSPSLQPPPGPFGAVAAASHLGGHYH
# Procedure, shortened: as §1
# [11] = target: ETV5 (Homo sapiens, UniProt P41161 1-510); conditions: protein: recombinant; tags: N-terminal GST; dsDNA, one strand shown
# Procedure, shortened: as §1
# [12] = target: HSF1 (Homo sapiens, UniProt Q00613 1-529); conditions: protein: recombinant; tags: N-terminal GST; chain copies: 3; dsDNA, one strand shown
# Procedure, shortened: as §1
# [13] = target: T8, SPIC (Homo sapiens, UniProt Q8N5J4 1-248); conditions: protein: recombinant; tags: N-terminal GST; dsDNA, one strand shown
# T8 sequence: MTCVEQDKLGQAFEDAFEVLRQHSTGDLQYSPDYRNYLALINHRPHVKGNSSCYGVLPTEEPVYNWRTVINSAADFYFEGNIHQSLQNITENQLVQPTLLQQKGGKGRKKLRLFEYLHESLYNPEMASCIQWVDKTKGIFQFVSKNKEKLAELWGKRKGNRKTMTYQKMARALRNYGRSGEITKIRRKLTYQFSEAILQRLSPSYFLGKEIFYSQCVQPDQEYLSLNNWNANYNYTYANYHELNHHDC
# Procedure, shortened: as §1
# [14] = target: ELF4 (Homo sapiens, UniProt Q99607 1-663); conditions: protein: recombinant; tags: N-terminal GST; dsDNA, one strand shown
# Procedure, shortened: as §1
# [15] = target: T9, ELK4 (Homo sapiens, UniProt P28324-2 1-405); conditions: protein: recombinant; tags: N-terminal GST; dsDNA, one strand shown
# T9 sequence: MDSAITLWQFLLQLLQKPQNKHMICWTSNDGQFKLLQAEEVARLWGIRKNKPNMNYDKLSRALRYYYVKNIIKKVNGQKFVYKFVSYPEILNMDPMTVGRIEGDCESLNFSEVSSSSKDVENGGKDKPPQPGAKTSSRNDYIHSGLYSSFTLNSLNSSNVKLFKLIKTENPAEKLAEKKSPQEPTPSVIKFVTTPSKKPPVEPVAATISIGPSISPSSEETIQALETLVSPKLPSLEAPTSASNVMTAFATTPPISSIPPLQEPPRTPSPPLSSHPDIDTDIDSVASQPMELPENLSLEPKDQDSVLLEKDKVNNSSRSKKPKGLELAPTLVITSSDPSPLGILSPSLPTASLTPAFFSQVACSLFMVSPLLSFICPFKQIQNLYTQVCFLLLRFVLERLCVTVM
# Procedure, shortened: as §1
# [16] = target: T10, ETV2 (Homo sapiens, UniProt O00321 1-342); conditions: protein: recombinant; tags: N-terminal GST; dsDNA, one strand shown
# T10 sequence: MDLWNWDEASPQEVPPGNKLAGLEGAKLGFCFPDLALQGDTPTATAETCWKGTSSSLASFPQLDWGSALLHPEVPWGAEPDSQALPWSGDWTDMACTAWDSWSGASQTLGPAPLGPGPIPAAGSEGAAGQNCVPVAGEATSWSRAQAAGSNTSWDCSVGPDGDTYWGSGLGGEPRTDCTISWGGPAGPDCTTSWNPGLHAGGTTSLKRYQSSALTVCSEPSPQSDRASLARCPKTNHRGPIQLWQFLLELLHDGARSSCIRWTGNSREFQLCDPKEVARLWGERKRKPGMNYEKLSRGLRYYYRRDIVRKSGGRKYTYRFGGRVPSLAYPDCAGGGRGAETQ
# Procedure, shortened: as §1
# [17] = target: T11, ELF3 (Homo sapiens, UniProt P78545 1-371); conditions: protein: recombinant; tags: N-terminal GST; dsDNA, one strand shown
# T11 sequence: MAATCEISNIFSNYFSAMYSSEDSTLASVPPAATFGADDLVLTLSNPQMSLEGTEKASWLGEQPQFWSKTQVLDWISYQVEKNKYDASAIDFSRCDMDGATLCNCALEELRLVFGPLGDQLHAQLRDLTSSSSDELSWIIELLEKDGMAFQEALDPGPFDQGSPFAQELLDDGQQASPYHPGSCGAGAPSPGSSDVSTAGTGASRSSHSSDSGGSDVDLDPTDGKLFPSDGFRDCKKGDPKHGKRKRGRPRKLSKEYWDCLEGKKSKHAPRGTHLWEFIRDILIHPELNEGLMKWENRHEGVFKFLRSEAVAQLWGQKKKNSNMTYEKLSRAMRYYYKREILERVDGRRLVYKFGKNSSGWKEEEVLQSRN
# Procedure, shortened: as §1
# [18] = target: CRX (Homo sapiens, UniProt O43186 1-299); conditions: protein: recombinant; tags: N-terminal GST; dsDNA, one strand shown
# Procedure, shortened: as §1
# [19] = target: ETV1 (Homo sapiens, UniProt P50549 1-477); conditions: protein: recombinant; tags: N-terminal GST; dsDNA, one strand shown
# Procedure, shortened: as §1
# Sequence of SPIB (Q01892 whole entry): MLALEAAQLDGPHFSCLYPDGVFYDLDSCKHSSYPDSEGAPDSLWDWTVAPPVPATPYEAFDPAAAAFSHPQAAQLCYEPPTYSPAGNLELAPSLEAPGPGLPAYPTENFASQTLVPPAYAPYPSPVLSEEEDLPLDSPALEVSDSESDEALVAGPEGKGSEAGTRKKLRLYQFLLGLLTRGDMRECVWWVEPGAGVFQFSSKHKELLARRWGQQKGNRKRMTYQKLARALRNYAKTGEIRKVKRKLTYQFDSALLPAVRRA
# Sequence of ELF4 (Q99607 whole entry): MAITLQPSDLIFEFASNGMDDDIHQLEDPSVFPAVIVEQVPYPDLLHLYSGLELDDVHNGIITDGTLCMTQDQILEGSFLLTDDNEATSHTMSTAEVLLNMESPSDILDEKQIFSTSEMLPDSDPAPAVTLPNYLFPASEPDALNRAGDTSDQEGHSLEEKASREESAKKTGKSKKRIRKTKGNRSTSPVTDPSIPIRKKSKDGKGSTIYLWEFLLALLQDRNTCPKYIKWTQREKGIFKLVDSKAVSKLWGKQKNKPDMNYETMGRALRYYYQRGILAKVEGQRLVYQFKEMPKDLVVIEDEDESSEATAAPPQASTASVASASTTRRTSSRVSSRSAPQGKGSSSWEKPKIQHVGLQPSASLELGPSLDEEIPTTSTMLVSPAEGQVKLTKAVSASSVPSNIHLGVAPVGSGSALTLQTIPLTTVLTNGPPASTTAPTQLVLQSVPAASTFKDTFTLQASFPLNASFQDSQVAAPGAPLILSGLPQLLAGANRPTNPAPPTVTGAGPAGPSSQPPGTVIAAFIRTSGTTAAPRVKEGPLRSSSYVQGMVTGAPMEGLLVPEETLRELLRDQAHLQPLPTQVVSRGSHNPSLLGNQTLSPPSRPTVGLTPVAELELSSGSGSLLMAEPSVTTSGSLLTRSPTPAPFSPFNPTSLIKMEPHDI
# Sequence of CRX (O43186 whole entry): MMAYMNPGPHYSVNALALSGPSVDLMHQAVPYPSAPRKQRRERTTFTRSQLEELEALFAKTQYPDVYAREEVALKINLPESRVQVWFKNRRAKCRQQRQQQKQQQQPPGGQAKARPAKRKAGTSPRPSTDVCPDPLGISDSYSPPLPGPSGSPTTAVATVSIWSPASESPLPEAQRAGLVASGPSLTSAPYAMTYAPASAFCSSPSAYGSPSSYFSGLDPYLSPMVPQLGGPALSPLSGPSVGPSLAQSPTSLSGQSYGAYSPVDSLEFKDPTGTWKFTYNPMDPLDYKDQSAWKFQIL
# Sequence of ELF1 (P32519 whole entry): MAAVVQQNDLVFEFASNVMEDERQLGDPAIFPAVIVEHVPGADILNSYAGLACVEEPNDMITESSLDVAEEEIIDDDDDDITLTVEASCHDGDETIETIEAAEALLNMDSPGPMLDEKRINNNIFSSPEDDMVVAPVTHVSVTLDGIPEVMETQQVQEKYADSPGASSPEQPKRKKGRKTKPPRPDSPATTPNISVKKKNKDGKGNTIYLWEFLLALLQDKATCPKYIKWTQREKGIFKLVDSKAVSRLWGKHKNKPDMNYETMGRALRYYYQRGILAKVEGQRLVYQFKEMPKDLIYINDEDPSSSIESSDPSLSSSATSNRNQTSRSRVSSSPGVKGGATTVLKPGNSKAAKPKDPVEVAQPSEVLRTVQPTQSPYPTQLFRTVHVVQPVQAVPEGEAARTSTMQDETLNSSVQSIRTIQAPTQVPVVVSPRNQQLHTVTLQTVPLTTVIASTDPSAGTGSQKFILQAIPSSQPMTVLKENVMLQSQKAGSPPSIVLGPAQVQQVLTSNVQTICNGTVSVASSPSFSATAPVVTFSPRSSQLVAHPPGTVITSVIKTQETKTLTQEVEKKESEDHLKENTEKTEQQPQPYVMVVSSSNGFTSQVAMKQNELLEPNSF
# Sequence of ETV5 (P41161 whole entry): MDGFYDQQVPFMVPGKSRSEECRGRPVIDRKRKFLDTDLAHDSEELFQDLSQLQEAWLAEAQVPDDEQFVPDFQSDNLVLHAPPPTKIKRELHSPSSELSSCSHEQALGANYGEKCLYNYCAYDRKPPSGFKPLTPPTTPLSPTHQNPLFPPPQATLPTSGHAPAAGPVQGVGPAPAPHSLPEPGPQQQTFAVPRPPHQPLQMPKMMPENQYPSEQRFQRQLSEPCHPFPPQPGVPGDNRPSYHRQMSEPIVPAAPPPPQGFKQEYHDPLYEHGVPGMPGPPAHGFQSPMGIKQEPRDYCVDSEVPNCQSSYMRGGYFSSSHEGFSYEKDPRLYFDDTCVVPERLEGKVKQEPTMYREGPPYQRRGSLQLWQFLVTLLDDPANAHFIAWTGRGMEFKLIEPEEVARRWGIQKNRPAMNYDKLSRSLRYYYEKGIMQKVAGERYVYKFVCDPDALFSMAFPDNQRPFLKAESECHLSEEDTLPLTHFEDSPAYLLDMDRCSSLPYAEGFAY
# Sequence of ETV1 (P50549 whole entry): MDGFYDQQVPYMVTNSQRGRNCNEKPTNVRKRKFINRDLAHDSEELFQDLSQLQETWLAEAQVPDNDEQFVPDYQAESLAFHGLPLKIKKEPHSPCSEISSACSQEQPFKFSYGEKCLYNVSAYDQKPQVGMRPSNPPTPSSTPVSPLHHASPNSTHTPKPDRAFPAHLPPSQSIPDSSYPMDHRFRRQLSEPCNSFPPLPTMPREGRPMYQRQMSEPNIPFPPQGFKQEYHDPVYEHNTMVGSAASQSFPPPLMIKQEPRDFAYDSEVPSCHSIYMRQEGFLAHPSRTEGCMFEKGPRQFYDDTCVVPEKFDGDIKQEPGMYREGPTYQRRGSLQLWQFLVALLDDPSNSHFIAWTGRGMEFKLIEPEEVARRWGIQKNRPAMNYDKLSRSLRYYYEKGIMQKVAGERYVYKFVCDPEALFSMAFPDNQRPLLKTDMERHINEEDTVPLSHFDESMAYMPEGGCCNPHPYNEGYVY
# Sequence of HSF1 (Q00613 whole entry): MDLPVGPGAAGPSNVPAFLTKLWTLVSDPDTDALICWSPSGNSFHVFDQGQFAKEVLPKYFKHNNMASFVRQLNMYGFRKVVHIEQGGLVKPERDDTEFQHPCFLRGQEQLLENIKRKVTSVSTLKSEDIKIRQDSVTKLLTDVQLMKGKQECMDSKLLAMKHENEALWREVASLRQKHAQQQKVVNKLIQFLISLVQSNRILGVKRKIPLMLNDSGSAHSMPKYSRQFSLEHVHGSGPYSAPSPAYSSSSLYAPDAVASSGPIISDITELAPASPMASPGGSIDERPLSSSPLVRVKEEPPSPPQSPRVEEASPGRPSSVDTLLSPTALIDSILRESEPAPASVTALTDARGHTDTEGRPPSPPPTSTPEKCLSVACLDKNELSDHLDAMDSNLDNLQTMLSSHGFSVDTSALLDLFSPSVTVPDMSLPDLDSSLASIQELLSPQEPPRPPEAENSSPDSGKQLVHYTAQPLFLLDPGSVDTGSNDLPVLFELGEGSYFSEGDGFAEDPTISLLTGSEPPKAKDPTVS
sequence,measurement,setting,value
ATCTCG,binding signal,[1],"1.41 fold enrichment (6-mer frequency, TF over GST control)"
same,binding signal,[2],"1.27 fold enrichment (6-mer frequency, TF over GST control)"
same,binding signal,[3],"1.42 fold enrichment (6-mer frequency, TF over GST control)"
same,binding signal,[4],"1.23 fold enrichment (6-mer frequency, TF over GST control)"
same,binding signal,[5],"1.39 fold enrichment (6-mer frequency, TF over GST control)"
same,binding signal,[6],"1.34 fold enrichment (6-mer frequency, TF over GST control)"
same,binding signal,[7],"1.37 fold enrichment (6-mer frequency, TF over GST control)"
same,binding signal,[8],"1.26 fold enrichment (6-mer frequency, TF over GST control)"
same,binding signal,[9],"1.26 fold enrichment (6-mer frequency, TF over GST control)"
same,binding signal,[10],"1.19 fold enrichment (6-mer frequency, TF over GST control)"
same,binding signal,[11],"1.35 fold enrichment (6-mer frequency, TF over GST control)"
same,binding signal,[12],"2.44 fold enrichment (6-mer frequency, TF over GST control)"
same,binding signal,[13],"1.19 fold enrichment (6-mer frequency, TF over GST control)"
same,binding signal,[14],"1.32 fold enrichment (6-mer frequency, TF over GST control)"
same,binding signal,[15],"1.42 fold enrichment (6-mer frequency, TF over GST control)"
same,binding signal,[16],"1.51 fold enrichment (6-mer frequency, TF over GST control)"
same,binding signal,[17],"1.55 fold enrichment (6-mer frequency, TF over GST control)"
same,binding signal,[18],"1.92 fold enrichment (6-mer frequency, TF over GST control)"
same,binding signal,[19],"1.46 fold enrichment (6-mer frequency, TF over GST control)"
